Screening data deposited in PubChem BioAssay by National Center for Advancing Translational Sciences (NCATS).
Sampled rows, rich in hits. Any-hit rate of the full collection: about 19%.
IL1B secr inh: blocks inflammasome-driven IL-1 beta release; actives 4.7% (n = 360,000); activity change, % at 57.5 µM; THP-1 LPS/ATP IL-1B secretion, AlphaLISA, 16 h; hits give low values; in the data active = activity change below about -50%; inconclusive = mostly about -30% to -49%
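THP-1 cells pretreated 1 hr with compounds (up to 57.5 uM final), then stimulated with LPS (250 ng/mL final) plus ATP (1.25 mM final); secreted IL-1B measured by AlphaLISA after 16 hr, decreased signal indicating inhibition.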
HT1080 IDH1KD tx: toxicity to HT-1080 IDH1 knockdown cells (counter line); HT-1080 IDH1 knockdown viability, ATP luminescence, 48 h; Potency, µM (top dose mostly 46.1 µM), for inactives: at the top dose activity, negative = toxicity, most hits filed as cytotoxic; actives 2% (n = 360,000); AID 686971;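 also: potency is read from the fitted curve at half-maximal effect; 0% = DMSO wells and -100% = cell-free medium wells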
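Viability of IDH1-knockdown HT-1080 fibrosarcoma cells was assessed by CellTiter-Glo after 48 h at 37 °C with titrated compound; concentration-effect curves were classified by fit quality and response size.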
DT40 TDP1 no CPT: qHTS for Inhibitors of human tyrosyl-DNA phosphodiesterase 1 (TDP1): qHTS in cells in absence of CPT; actives 15% (n = 420,000); Potency, µM (titrated, usually from 46.2 µM), without a hit: at the top dose activity change, negative = growth inhibition, most hits filed as inhibitors; DT40 Tdp1-/- hTDP1 cells, no CPT, ATP luminescence, 48 h; also: potency is read from the fitted curve at half-maximal effect; nearly all actives have a fitted effect of over 55% in size
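Compound effects on proliferation are scored in DT40 Tdp1-/-;hTDP1 cells in the absence of CPT. ATP levels (CellTiter-Glo luminescence) are recorded after a ≥48 hr, 37 °C incubation.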
HT1080-NT tox: kills 2HG-producing HT-1080-NT fibrosarcoma cells. HT-1080-NT fibrosarcoma viability, CellTiter-Glo ATP luminescence, 48 h. Potency, µM (titrated, usually from 46.1 µM), inactives show top-dose activity, negative = less viability, usual class: cytotoxic. actives 1.6% (n = 360,000). AID 686970;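 also: NT is the 2HG producing partner of a matched IDH1 knockdown line; potency is read from the fitted curve at half-maximal effect; 0% = DMSO-treated cells and -100% = media-only wells without cells; nearly all actives have a fitted effect of over 55% in size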
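A 48-hour cytotoxicity screen used HT-1080-NT cells plated 2 hours before compound delivery. ATP-based CellTiter-Glo luminescence measured viability, normalized to DMSO and no-cell controls.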
DT40 TDP1 CPT: growth inhibition of DT40 Tdp1-/-;hTDP1 cells with camptothecin (screen for TDP1 inhibitors) | chicken DT40 Tdp1-/-;hTDP1 cells + 20 nM CPT, ATP luminescence, 48 h | actives 12% (n = 420,000) | Potency, µM (doses to about 46.2 µM), inactives show at the highest dose activity change, negative = growth inhibition, hits mostly inhibitors; also: potency is read from the fitted curve at half-maximal effect; nearly all actives have a fitted effect of over 55% in size
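Chicken DT40 Tdp1-/- cells stably complemented with human TDP1 were seeded at 400 cells/well in medium containing 20 nM camptothecin, exposed to pin-transferred compounds, and grown at 37 °C for at least 48 hr. Viability was read as ATP luminescence.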
* = called active by the depositor; ? = inconclusive; . = not tested or not shown; ! = a repeat was not active; [ ] = another dose, or the depositor's remark. Unless noted, calls follow the shape of the dose curve; as a rule, active = well fitted curve in the direction sought with a large enough effect; inconclusive = small, poorly fitted or top-dose-only effect, or another doubt; inactive = no such curve, though single readings can be large; an effect the other way counts as inactive or inconclusive. Unless noted, % is scaled to controls: 0 for no effect and ±100 for the full control effect.

SMILES	IL1B secr inh	HT1080 IDH1KD tx	DT40 TDP1 no CPT	HT1080-NT tox	DT40 TDP1 CPT
CCCCNC(=O)CSc1nc(COc2ccccc2)nc2ccccc12	-99*	-1%	?	-6%	-12%
COc1cccc2c(C)nc(Nc3nc(CSc4nnc(C)s4)cc(=O)[nH]3)nc12	-6	3%	18µM*	9%	23µM*
CCC1CN(C(=O)N2CCC(C(=O)NCCc3ccccc3)CC2)c2ccccc2O1 (stereo unspecified)	10	-1%	8.2µM*	15%	?
Cc1ccc(NC(=O)c2ccc(S(=O)(=O)N3CCOCC3)cc2)cc1	-7	-9%	-5%	-7%	10%
Cc1[nH]n(-c2ccccc2)c(=O)c1N=Nc1ccccc1C(=O)O	31	7%	?	0%	?
COc1ccc(NS(=O)(=O)c2cccc(NC(=O)COc3ccc(OC)cc3)c2)cc1	20	0%	?	0%	?
COc1ccc(C2/C=C\CN(C(=O)NC34CC5CC(CC(C5)C3)C4)CC(=O)N2Cc2ccc(F)cc2)cc1 (stereo unspecified)	29	-6%	?	-13%	23µM*
O=[N+]([O-])c1ccc(O)c(/C=N/Nc2ccccc2Cl)c1	-53*	?	?	-29%	?
CCCCN(CC)CCCNC(=O)c1cn(CC)c2ccc(S(=O)(=O)N3CCc4ccccc4C3)cc2c1=O	.	-14%	18µM*	0%	16µM*
Cc1nc2c(c(C)nn2C(C)(C)C)c(C)c1CCC(=O)Nc1ccc(Br)cc1Br	.	.	26µM*	.	?
CCN(CC)CCOc1ccc(/C(=C(/Cl)c2ccccc2)c2ccccc2)cc1	?	18µM*!	23µM*	18µM*	23µM*
CCN1CCN(c2nc(Nc3ccc(C)c(C)c3)nc(N)c2[N+](=O)[O-])CC1	?	?	23µM*	?	-22%
COc1cc(C(O)P(=O)(OCCC(C)C)c2ccc(N(C)C)cc2)cc(OC)c1OC (stereo unspecified)	.	1%	?	13%	?
CCOC(=O)CCCn1ccc2cc(S(=O)(=O)N3CCCC3)ccc21	12	-3%	22%	-5%	-11%
OCCNC(=S)Nc1cccc(Cl)c1Cl	.	11%	-17%	18%	-1%
CN(CCOc1ccc(Cl)cc1)C(=O)c1cc([N+](=O)[O-])ccc1N1CCOCC1	-5	3%	12µM*	-2%	21µM*
COc1ccc(-c2cn3cccnc3n2)cc1NC(=O)c1ccc(Br)o1	-54*	4%	?	23%	16µM*
c1cnn(-c2nc(N3CCOCC3)nc(N3CCOCC3)n2)c1	?	-28%	5.8µM*	-19%	6.5µM*
CCn1c2ccccc2c2cc(N=C3SC(CC(=O)Nc4ccccc4OC)C(=O)N3CCOC)ccc21 (stereo unspecified)	9	3%	?	1%	?
Cc1ccc(S(=O)(=O)NC(=O)NC2CCCCCCC2)cc1	.	.	5%	.	13%
COc1ccc(NC(=O)c2c(C)noc2C)cc1S(=O)(=O)N1CCCCC1	-8	6%	?	-2%	-11%
Cc1sc(NC(=O)C2C3CCC(C3)C2C(=O)O)c(C(N)=O)c1-c1ccc(C(C)(C)C)cc1 (stereo unspecified)	-2	?	12µM*	?	?
Cc1cccc(NC(=O)CSc2nc3ccccc3nc2N2CC(C)OC(C)C2)c1 (stereo unspecified)	7	-19%	?	5%	?
CCCCn1c(N)c(N(CCOC)C(=O)COC(=O)COc2cc(C)c(Cl)cc2C(C)C)c(=O)[nH]c1=O	-98*	?	-14%	-28%	12%
COc1ccc(C(=O)NNC2=C(C(=O)C(F)(F)F)CCC2)cc1	131	?	1.3µM*	-29%	0.73µM*
SMILES	IL1B secr inh	HT1080 IDH1KD tx	DT40 TDP1 no CPT	HT1080-NT tox	DT40 TDP1 CPT
Cc1cc(NC(=S)NC(=O)c2ccccc2)ccc1-c1cc2ccccc2oc1=O	9	-14%	2.9µM*	?	3.3µM*
Cc1ccc(S(=O)(=O)NCCc2csc3nc(-c4ccccc4C)nn23)cc1	.	.	?	.	-23%
COC(=O)CSc1cc(SCC(=O)OC)c(C#N)c(SCC(=O)OC)c1	-113*	-1%	-14%	-7%	-13%
Cc1ccc(NC(=O)NC(=O)CN2C(=O)NC3(CCCCCCC3)C2=O)c(C)c1	-2	?	-15%	-8%	-25%
Cc1ncc2c(c1CNC(=O)/C=C/c1cccs1)CCN(C(=O)c1noc3c1CCCC3)C2	.	.	-4%	.	15%[9.04 µM]
O=C(NCc1ccc(F)cc1)C(=O)Nc1nc(C23CC4CC(CC(C4)C2)C3)cs1	-2	?	?	?	?
CCCN(CCC)C(=O)C1CCCN1S(=O)(=O)c1cccc2nsnc12 (stereo unspecified)	-17	12%	2%	22%	-3%
CN1CCN(c2nc(Nc3ccc(F)cc3)nc(Nc3ccc(F)cc3)n2)CC1	-56*	?	?	?	21µM*
CC(C)(C)OC(=O)[C@H](Cc1ccccc1)NC(=O)c1nc[nH]c1C(=O)NC1CCN(C(=O)OC(C)(C)C)CC1	-6	?	16µM*	?	23µM*
Cc1ccccc1NC(=O)CN(C)S(=O)(=O)c1ccc(-c2ccc(=O)[nH]n2)s1	7	10%	-18%	10%	-3%
O=C(NNC(=O)c1cc(-c2ccccc2)nn1-c1ccccc1)c1ccccc1	-97*	-24%	?	-22%	-11%
COc1ccc(NC(=O)CCS(=O)(=O)c2ccccc2Cl)cc1S(=O)(=O)Nc1ccc(Cl)cc1	-14	?	16µM*	?	?
Cc1ccc(S(=O)(=O)N2CCN(C(=O)n3ccnc3)CC2)cc1	-15	2%	12µM*	-4%[9.24 µM]	0.65µM*
CCN(CC)S(=O)(=O)c1ccc(C)c(NC(=O)COC(=O)CN2C(=O)NC(C)(C)C2=O)c1	3	1%	-13%	-2%	-5%
CC[C@@H](C)[C@@H](N)C1=N[C@H](C(=O)N[C@@H](CC(C)C)C(=O)N[C@@H](CCC(=O)O)C(=O)N[C@@H](C(=O)N[C@@H]2CCCCNC(=O)[C@@H](CC(N)=O)NC(=O)[C@@H](CC(=O)O)NC(=O)[C@@H](Cc3cnc[nH]3)NC(=O)[C@@H](Cc3ccccc3)NC(=O)[C@@H]([C@H](C)CC)NC(=O)[C@@H](CCCN)NC2=O)[C@@H](C)CC)CS1	.	.	-12%	.	11%
Cc1c(NC(=S)NC(NC(=O)C(C)C)C(Cl)(Cl)Cl)c(=O)n(-c2ccccc2)n1C (stereo unspecified)	25	8%	15µM*	-3%	15µM*
Nc1c(Cl)ncnc1NCc1ccccc1	71	-15%	?	?	?
Cc1cc(-c2nnc(CCC(=O)N3CCN(Cc4cccc(F)c4)CC3)o2)c(C)o1	-13	9%	-14%	0%	-16%
C[C@]12CCC3c4ccc(O)cc4CCC3C1CC/C2=N\N (stereo partly specified)	7	6%	?	9%	-26%
